Experimental data: PubChem BioAssay (EPA / NIEHS)
Calls of active or inactive are those of the source. Rule for the calls: active = hit-call score of the fitted dose curve at least 0.9, where 1 is the maximum; inactive = score below 0.9.

Read-out: serum amyloid A (SAA), SAA1 (gene 6288)
Experiment: BSK_CASM3C_SAA: BioMAP Diversity Plus: CASM3C Assay for serum amyloid A (SAA) Biomarker Activity (AID 2283049);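 note: SAA protein level quantified by ELISA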
Settings: primary human coronary artery smooth muscle cells; actives raise or lower the signal

SMILES	outcome	AC50
C=C(C)C(N)=O	inactive	–
c1ccc2c(c1)-c1ccc3ccc4cccc5cc-2c1c3c45	inactive	–
O=C(O)C(F)(F)C(F)(F)C(F)(F)C(F)(F)C(F)(F)C(F)(F)C(F)(F)C(F)F	inactive	–
C[C@]12CC[C@@H]3c4ccc(O)cc4CC[C@H]3[C@@H]1CC[C@@H]2O	inactive	–
CCCCCCCCCC(=O)OCC	–	31.8 µM (active)
Nc1ccc(N)c([N+](=O)[O-])c1	inactive	–
CCCCN(CCO)CCO	inactive	–
CC(=O)OC(C)(C)C1CC=C(C)CC1 (centres undefined)	inactive	–
CC1=CC(C)C(C=O)C(C)C1 (centres undefined) (tested in a mixture with another compound)	inactive	–
CCC(=O)OCC=Cc1ccccc1	inactive	–
CC=CC(=O)C1=C(C)C=CCC1(C)C	inactive	–
CC(=O)CCC=C(C)CCC=C(C)C	inactive	–
CCCCCCCC1CCCC1=O (centres undefined)	–	36.2 µM (active)
O=S1(=O)CC(Cl)(Cl)C(Cl)(Cl)C1	–	0.764 µM (active)
CCCCCCCCCCCCS	inactive	–
CC(=O)OCC=C(C)CCC=C(C)CCC=C(C)C	inactive	–
OCC(F)(OC(F)(F)C(F)(OC(F)(F)C(F)(F)C(F)(F)F)C(F)(F)F)C(F)(F)F (centres undefined)	inactive	–
CC1(C)[C@H](C=C(Cl)Cl)[C@H]1C(=O)OCc1cccc(Oc2ccccc2)c1	inactive	–
CCOC(=O)C=Cc1ccccc1	inactive	–
O=C(O)C(F)(F)OC(F)(F)C(F)(F)OC(F)(F)C(F)(F)C(F)(F)C(F)(F)F	inactive	–
CC(C)(C)c1cccc(O)c1	inactive	–
CC(C)Cc1ccc(C(C)C(=O)O)cc1 (centres undefined)	inactive	–

Read-out: not listed separately
Experiment: BSK_CASM3C_SRB: Viability Assessment in the BioMAP Diversity Plus: CASM3C Assay (AID 2283050);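 note: total protein by SRB staining as cytotoxicity measure in parallel cultures; cells exposed to compound for 24 h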
Settings: primary human coronary artery smooth muscle cells

SMILES	outcome	AC50
C=C(C)C(N)=O	inactive	–
c1ccc2c(c1)-c1ccc3ccc4cccc5cc-2c1c3c45	inactive	–
O=C(O)C(F)(F)C(F)(F)C(F)(F)C(F)(F)C(F)(F)C(F)(F)C(F)(F)C(F)F	inactive	–
C[C@]12CC[C@@H]3c4ccc(O)cc4CC[C@H]3[C@@H]1CC[C@@H]2O	inactive	–
CCCCCCCCCC(=O)OCC	–	33 µM (active)
Nc1ccc(N)c([N+](=O)[O-])c1	inactive	–
CCCCN(CCO)CCO	inactive	–
CC(=O)OC(C)(C)C1CC=C(C)CC1 (centres undefined)	–	28.6 µM (active)
CC1=CC(C)C(C=O)C(C)C1 (centres undefined) (tested in a mixture with another compound)	inactive	–
CCC(=O)OCC=Cc1ccccc1	inactive	–
CC=CC(=O)C1=C(C)C=CCC1(C)C	inactive	–
CC(=O)CCC=C(C)CCC=C(C)C	inactive	–
CCCCCCCC1CCCC1=O (centres undefined)	–	36.6 µM (active)
O=S1(=O)CC(Cl)(Cl)C(Cl)(Cl)C1	–	0.82 µM (active)
CCCCCCCCCCCCS	–	28.5 µM (active)
CC(=O)OCC=C(C)CCC=C(C)CCC=C(C)C	inactive	–
OCC(F)(OC(F)(F)C(F)(OC(F)(F)C(F)(F)C(F)(F)F)C(F)(F)F)C(F)(F)F (centres undefined)	inactive	–
CC1(C)[C@H](C=C(Cl)Cl)[C@H]1C(=O)OCc1cccc(Oc2ccccc2)c1	inactive	–
CCOC(=O)C=Cc1ccccc1	inactive	–
O=C(O)C(F)(F)OC(F)(F)C(F)(F)OC(F)(F)C(F)(F)C(F)(F)C(F)(F)F	inactive	–
CC(C)(C)c1cccc(O)c1	inactive	–
CC(C)Cc1ccc(C(C)C(=O)O)cc1 (centres undefined)	inactive	–
